In all, about 390,000 compounds went through this assay and about 1,400 (0.36%) were called active. Roughly 2% stayed inconclusive and do not appear here. The calls are words filed in the database; no cut-off is given here. Only a selection was taken, and actives are over-represented in it overall.

The target in the assay is Flap endonuclease 1 (Homo sapiens) (UniProt P39748). In words: qHTS Assay for the Inhibitors of Human Flap endonuclease 1 (FEN1). [Related pubchem assays (depositor defined):AID488813]. The class given is functional. On the technique in general: qHTS replaces the single test concentration by a dilution series.
Flap endonuclease 1 (Homo sapiens), sequence (P39748 whole entry): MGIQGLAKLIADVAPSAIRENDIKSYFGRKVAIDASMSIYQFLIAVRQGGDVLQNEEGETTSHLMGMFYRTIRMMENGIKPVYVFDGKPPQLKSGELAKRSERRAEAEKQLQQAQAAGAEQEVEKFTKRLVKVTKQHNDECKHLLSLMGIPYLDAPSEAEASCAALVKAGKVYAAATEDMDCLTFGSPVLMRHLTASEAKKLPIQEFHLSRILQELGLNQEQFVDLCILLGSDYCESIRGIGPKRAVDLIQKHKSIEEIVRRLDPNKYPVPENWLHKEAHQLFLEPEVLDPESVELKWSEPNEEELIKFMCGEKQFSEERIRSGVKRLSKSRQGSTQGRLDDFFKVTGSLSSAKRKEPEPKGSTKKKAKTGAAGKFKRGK
With `NCC(O)c1ccc(O)c(O)c1` (stereo not drawn), the Potency is 2.99 µM (active). Regarding `C=CCN1C2CCCC1CC(N=C(S)Nc1cccc(OC)c1)C2` (stereo not drawn), the Potency result was “inactive”. The result for `CC(N)(Cc1ccc(O)c(O)c1)C(=O)O` (stereo not drawn) reads 2.38 µM (active); that for `Nc1nc2ccc(OC(F)(F)F)cc2s1`, “inactive”. Turning to `ICCCCN1C=S(CI)c2ccccc21` (stereo not drawn), the Potency is 50.1 µM (active). As to `CCOC(=O)CN1C(=O)N[C@@H](c2cccc(C(F)(F)F)c2)C(C(=O)OC)=C1C`, the Potency entry was “inactive”. Take `CC(=O)c1ccc(NC(=O)NNS(=O)(=O)c2ccc([N+](=O)[O-])cc2)cc1`: the Potency entry is “inactive”. For `Cc1ccc(C)c(NC(=O)CN(C)C(=O)C2COc3ccccc3O2)c1` (stereo not drawn), the Potency entry is “inactive”.

The record behind these values is ChEMBL document CHEMBL1201862, “PubChem BioAssay data set” (2004).
